Targets with the largest changes are over-represented here; the source holds about 21,000 in all.
compound: Cc1cc(ccc1-c1ccccc1)C(=O)N1CCCN(CC1)C(=O)CCl [compound 10]; assay: probe-labelled cysteine peptide fold change vs DMSO (competition) (log2 fold change); higher = less target engagement (more negative = stronger competition); settings: 10 µM; THP-1; incubation time: 4 h
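Note: competitive profiling in live THP-1 cells: cysteine peptides tagged with an iodoacetamide desthiobiotin (IA-DTB) probe, intensity after compound treatment relative to DMSO-treated cells.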

UniProt Q6P5Z2, sequence (Q6P5Z2 whole entry, looked up): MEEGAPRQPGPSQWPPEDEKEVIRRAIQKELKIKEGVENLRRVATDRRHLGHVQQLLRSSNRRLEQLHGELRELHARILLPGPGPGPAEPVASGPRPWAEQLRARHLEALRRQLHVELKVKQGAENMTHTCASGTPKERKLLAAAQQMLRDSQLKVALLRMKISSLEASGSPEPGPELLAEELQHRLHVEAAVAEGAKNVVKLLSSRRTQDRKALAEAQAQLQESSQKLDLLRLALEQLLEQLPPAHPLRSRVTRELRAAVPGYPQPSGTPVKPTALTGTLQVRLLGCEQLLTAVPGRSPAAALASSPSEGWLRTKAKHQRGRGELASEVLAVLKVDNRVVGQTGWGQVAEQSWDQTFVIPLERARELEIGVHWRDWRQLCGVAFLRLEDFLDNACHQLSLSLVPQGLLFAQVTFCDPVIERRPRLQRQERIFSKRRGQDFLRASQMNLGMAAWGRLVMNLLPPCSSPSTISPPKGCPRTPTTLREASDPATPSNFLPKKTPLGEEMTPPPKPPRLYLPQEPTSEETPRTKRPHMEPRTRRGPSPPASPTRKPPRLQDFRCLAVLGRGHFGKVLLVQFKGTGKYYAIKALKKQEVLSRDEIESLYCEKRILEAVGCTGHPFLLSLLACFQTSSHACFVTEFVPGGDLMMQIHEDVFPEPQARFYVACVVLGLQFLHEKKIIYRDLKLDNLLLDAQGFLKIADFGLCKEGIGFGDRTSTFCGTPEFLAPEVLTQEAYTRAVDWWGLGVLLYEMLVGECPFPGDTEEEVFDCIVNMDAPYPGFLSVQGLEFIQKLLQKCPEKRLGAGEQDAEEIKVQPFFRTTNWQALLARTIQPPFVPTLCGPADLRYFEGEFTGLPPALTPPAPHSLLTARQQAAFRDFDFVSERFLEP
UniProt Q15172, sequence (Q15172 whole entry): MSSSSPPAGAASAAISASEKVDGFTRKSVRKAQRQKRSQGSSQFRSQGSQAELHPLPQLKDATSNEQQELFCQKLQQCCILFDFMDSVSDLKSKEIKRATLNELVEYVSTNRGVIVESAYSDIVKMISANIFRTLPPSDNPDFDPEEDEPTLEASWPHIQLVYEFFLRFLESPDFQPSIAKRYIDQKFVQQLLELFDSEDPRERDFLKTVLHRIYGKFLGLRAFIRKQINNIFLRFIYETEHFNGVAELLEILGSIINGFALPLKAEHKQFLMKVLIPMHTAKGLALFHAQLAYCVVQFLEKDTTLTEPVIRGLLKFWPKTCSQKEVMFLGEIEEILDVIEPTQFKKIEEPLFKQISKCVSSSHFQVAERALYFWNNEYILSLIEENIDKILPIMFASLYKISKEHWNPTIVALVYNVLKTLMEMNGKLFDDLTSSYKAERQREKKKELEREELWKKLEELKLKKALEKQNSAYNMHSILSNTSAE
UniProt P50479, sequence (P50479 whole entry, looked up): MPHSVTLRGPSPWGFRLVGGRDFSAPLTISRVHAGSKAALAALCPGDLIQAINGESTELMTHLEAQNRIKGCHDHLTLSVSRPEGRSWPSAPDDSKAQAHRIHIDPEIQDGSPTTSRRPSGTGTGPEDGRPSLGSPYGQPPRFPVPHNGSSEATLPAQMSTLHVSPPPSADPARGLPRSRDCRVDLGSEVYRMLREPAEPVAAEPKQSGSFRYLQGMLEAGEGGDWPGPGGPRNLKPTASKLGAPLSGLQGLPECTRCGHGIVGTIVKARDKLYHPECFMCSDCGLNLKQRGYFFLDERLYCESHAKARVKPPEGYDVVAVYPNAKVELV
UniProt P29590, sequence (P29590 whole entry, looked up): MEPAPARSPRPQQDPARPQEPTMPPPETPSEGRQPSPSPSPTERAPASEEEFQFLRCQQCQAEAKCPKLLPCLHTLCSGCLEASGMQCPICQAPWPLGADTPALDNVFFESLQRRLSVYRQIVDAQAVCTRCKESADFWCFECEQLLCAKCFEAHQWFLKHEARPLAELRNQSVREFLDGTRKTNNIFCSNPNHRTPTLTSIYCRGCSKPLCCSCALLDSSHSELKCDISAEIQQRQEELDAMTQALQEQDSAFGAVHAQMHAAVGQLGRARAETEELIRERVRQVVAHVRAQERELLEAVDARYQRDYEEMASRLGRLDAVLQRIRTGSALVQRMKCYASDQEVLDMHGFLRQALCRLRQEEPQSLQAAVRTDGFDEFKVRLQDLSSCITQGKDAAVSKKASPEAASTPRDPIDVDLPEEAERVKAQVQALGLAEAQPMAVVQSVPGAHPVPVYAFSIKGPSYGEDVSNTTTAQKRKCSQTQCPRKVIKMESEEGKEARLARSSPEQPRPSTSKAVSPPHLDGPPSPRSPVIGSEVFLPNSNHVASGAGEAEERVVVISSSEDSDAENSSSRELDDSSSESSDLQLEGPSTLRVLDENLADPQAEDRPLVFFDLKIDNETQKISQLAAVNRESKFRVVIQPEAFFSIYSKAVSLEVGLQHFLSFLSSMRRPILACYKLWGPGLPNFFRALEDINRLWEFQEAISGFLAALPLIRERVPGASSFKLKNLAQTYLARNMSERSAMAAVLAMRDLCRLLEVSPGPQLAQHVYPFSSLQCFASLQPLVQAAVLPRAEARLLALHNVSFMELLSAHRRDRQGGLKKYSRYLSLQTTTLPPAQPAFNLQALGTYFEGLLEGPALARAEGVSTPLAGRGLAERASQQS
UniProt Q8TCU6, sequence (Q8TCU6 whole entry, looked up): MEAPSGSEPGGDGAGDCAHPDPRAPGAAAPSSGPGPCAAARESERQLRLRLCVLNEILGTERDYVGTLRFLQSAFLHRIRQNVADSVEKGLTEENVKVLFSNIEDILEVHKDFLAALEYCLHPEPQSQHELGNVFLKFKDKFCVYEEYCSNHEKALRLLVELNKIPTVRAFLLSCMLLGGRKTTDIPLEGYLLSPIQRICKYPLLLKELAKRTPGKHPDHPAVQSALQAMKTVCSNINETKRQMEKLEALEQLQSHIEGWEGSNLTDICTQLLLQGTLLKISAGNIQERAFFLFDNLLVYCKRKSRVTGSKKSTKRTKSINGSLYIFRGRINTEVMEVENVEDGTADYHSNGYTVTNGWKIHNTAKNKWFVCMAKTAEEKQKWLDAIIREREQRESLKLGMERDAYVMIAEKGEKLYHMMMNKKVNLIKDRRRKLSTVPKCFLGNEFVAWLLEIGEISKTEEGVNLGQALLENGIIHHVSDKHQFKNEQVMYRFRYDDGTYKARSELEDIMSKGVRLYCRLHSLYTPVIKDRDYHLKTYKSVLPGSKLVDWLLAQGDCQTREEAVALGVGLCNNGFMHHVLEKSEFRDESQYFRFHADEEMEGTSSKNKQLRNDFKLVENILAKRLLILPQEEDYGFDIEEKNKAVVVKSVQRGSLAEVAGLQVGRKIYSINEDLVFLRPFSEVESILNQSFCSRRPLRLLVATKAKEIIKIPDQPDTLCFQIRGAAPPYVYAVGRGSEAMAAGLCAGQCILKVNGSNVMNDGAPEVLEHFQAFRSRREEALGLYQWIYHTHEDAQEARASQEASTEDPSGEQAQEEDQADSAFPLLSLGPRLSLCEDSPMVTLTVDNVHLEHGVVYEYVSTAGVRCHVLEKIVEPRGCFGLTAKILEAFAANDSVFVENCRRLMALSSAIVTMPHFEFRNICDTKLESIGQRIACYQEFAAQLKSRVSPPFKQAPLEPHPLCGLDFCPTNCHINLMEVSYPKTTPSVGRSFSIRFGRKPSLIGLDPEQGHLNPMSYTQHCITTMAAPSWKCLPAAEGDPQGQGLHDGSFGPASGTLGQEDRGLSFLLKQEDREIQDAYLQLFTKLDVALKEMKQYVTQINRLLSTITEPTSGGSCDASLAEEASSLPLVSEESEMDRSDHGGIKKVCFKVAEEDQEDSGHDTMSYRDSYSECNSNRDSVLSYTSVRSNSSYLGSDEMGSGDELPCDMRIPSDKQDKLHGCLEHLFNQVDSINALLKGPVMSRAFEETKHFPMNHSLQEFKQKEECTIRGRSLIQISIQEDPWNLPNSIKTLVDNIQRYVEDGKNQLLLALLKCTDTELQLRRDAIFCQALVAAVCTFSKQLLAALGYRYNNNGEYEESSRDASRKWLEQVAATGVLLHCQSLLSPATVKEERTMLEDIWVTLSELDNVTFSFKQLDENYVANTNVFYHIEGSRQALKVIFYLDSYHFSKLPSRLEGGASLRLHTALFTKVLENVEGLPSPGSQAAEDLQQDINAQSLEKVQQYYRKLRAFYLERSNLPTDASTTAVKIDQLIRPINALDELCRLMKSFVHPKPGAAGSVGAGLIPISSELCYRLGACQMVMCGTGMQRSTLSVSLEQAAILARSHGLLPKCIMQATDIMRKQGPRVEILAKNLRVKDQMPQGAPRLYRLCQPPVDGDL
UniProt Q86YH6, sequence (Q86YH6 whole entry): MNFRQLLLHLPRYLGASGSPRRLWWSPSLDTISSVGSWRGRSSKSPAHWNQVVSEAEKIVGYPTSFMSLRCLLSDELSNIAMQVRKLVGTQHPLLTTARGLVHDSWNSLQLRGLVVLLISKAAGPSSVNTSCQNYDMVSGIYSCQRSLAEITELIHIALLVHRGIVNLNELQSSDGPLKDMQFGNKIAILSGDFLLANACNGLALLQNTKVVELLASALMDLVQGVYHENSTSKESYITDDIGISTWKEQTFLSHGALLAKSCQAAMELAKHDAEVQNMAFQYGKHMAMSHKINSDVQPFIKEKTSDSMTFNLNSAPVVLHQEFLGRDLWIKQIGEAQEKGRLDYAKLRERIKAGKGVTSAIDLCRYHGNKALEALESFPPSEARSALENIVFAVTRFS
UniProt Q7RTV0, sequence (Q7RTV0 whole entry, looked up): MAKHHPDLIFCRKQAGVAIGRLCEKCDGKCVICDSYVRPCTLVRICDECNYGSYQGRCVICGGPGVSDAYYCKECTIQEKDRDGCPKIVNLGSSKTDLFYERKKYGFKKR

Target	probe-labelled cysteine peptide fold change
POLR2A_P24928_451_HMCDGDIVIFNR (UniProt P24928)	-0.0734
PML_P29590_140+143_ESADFWCFECEQLLCAK (UniProt P29590)	0.0944
PDIA4_P13667_555_DVLIEFYAPWCGHCK<|>PDIA3_P30101_406_DVLIEFYAPWCGHCK (UniProt P30101+P13667)	-0.287
POLR2K_P53803_22_QQPMIYICGECHTENEIK (UniProt P53803)	-0.0834
PLA2G4C_Q9UP65_351_KTGICASK (UniProt Q9UP65)	-0.289
PCCB_P05166_291_DFFNYLPLSSQDPAPVRECHDPSDR (UniProt P05166)	-0.474
PPP1CC_P36873_140_IYGFYDECKR<|>PPP1CA_P62140_140_IYGFYDECKR (UniProt P62140+P36873)	0.0922
PGK1_P00558_367+379_GCITIIGGGDTATCCAK (UniProt P00558)	0.296
PDLIM4_P50479_258_CGHGIVGTIVK (UniProt P50479)	-0.0847
PREX1_Q8TCU6_1173_DSYSECNSNR (UniProt Q8TCU6)	0.634
PLBD2_Q8NHP8_492_YNDFLHDPLSLCK (UniProt Q8NHP8)	0.0964
PHF5A_Q7RTV0_46_ICDECNYGSYQGR (UniProt Q7RTV0)	-0.00469
PDSS2_Q86YH6_71_CLLSDELSNIAMQVR (UniProt Q86YH6)	-0.424
PPP2R5A_Q15172_72_DATSNEQQELFCQK (UniProt Q15172)	0.0287
PKN3_Q6P5Z2_131_QGAENMTHTCASGTPK (UniProt Q6P5Z2)	-0.00333

From the supplement of paper PMC12067093, “Discovery and optimisation of a covalent ligand for TRIM25 and its application to targeted protein ubiquitination” (Chemical Science, 2025)
